Screening data: PubChem, National Center for Advancing Translational Sciences (NCATS)
The entries come from a sample that favours hits as a whole.
BLM helicase inh: Bloom syndrome helicase (human) inhibition; recombinant BLM DNA unwinding, fluorescence dequenching; Potency, µM (series often up to 56.1 µM), for the others: at the top dose activity change, negative = inhibition, usual class: inhibitors; 350,000 compounds, 0.2% hits; AID 2528;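 further: plate controls were vehicle for no effect and no enzyme for full effect; nearly all actives have a fitted effect of over 35% in size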
RECQ1 helicase: blocks DNA unwinding by human RECQ1 | P46063 | Potency, µM (series often up to 57.3 µM), for inactives: top-dose activity, negative = inhibition, actives largely listed as inhibitors | RECQ1 DNA unwinding, red fluorescence kinetic read | 240,000 compounds, 0.54% hits;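 further: plate controls were vehicle for no effect and no enzyme for full effect; nearly all actives have a fitted effect of over 30% in size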
Target sequence (P46063 whole entry, looked up): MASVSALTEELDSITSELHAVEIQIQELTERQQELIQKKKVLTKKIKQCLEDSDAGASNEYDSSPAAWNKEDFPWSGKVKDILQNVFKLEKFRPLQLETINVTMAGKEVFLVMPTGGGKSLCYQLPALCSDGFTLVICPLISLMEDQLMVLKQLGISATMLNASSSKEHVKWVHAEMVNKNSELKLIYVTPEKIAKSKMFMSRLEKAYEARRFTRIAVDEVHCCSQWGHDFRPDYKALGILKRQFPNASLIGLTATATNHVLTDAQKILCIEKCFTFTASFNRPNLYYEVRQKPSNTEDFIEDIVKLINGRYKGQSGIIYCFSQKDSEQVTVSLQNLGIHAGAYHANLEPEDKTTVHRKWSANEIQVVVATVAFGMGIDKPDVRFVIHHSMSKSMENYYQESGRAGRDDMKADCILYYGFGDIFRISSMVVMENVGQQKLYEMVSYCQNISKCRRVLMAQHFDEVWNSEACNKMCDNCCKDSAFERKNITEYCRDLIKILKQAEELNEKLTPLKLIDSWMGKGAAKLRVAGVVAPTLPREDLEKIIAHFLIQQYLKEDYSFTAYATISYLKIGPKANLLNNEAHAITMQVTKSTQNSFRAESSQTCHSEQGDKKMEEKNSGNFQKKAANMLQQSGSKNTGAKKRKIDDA
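RECQ1T1 50 nM; forked duplex (20 bp + 30-nt ss tails) 200 nM, ATP 2 mM final; pH 8.0, 2 mM MgCl2, 2.5 ug/ml poly(dI-dC); 15 min compound preincubation; discontinuous kinetic read over 2 h at RT.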
KDM4E inh: inhibitors of human JMJD2E histone demethylase. Potency, µM (series often up to 57.1 µM), inactives show top-dose activity change, negative = inhibition, hits mostly inhibitors. JMJD2E catalytic domain, FDH-coupled NADH fluorescence (FDH is formaldehyde dehydrogenase). 230,000 compounds, 1.6% hits. B2RXH2; active means well fitted inhibition curve with a large enough effect, not every such curve was filed as active; inconclusive means small, poorly fitted or top-dose-only effect, or another doubt; inactive means no such curve, though single readings can be large or run the other way;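 further: 0% = wells with enzyme and -100% = buffer wells without enzyme; nearly all actives have a fitted effect of over 50% in size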
KAT2A inh: GCN5L2 (KAT2A) acetyltransferase inhibition | Q92830 | AID 504327 | GCN5L2 HAT assay, ThioGlo1 CoA-SH fluorescence | 390,000 compounds, 0.21% hits | Potency, µM (series often up to 58.9 µM), inactives show top-dose activity change, negative = inhibition, most hits filed as inhibitors
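Titration-based screen in which CoA formation is detected via maleimide probe ThioGlo1 (50uM) turning fluorescent on thiol reaction; substrates H3(1-25) 75uM and acetyl-CoA 70uM, GCN5L2 20nM, 20 min incubation at room temperature.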
TDP1 inh: TDP1 (human) enzyme inhibition; 350,000 compounds, 0.28% hits; recombinant TDP1, AlphaScreen DNA substrate cleavage; AID 485290; Potency, µM (titrated, usually from 130 µM), for the others: at the top dose activity change, negative = inhibition, usual class: inhibitors; further: nearly all actives have a fitted effect of over 40% in size
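Recombinant E. coli-expressed Tdp1 (1 nM) preincubated with compound 15 min at RT, then 5'-biotin/3'-phosphotyrosine-FITC DNA substrate (15 nM) added for 5 min. AlphaScreen beads (10 ug/ml) added, 10 min RT; tyrosine-FITC cleavage read as signal loss.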
APE1 inh: inhibitors of human APE1 endonuclease | Potency, µM (highest dose often 65.8 µM), inactives show at the highest dose activity change, negative = inhibition, usual class: inhibitors | AID 2517 | 350,000 compounds, 0.35% hits | recombinant APE1, TAMRA/BHQ-2 abasic DNA cleavage fluorescence;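 further: plate controls were vehicle for no effect and reference inhibitor for full effect; nearly all actives have a fitted effect of over 55% in size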
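Quantitative HTS: incision of a TAMRA/BHQ-2 double-stranded substrate bearing a tetrahydrofuran abasic site by 0.75 nM APE1 raises fluorescence. Substrate 50 nM final, added after 15 min compound preincubation at room temperature; progress as third-minus-first kinetic read difference.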
Starred values were filed as active, the others as inactive; i = inactive; u = inconclusive; x = no result given; ! = not confirmed by another sample; [ ] = another dose, or the depositor's remark. Unless noted, the call rests on the fitted dose curve; in most records, active means well fitted curve in the direction sought with a large enough effect; inconclusive means small, poorly fitted or top-dose-only effect, or another doubt; inactive means no such curve, though single readings can be large; an effect the other way counts as inactive or inconclusive. Unless noted, on the % scale 0 is the no-effect control and ±100 the full control effect; potency means the concentration at half of the fitted maximal effect.

SMILES | BLM helicase inh | RECQ1 helicase | KDM4E inh | KAT2A inh | TDP1 inh | APE1 inh
Oc1ccc2c(c1)OC(c1ccc(O)c(O)c1)C(O)C2 (stereo unspecified) | -3.2% | -11.0% | 15.8µM* | -2.3% | 8.1%[56.1 µM] | u
N#Cc1nc(NCC(F)F)c2ncn(-c3cccc(Cl)c3)c2n1 | x | x | x | x | -1.7% | x
Cc1cccc(/N=C/c2c(O)cc(C)oc2=O)n1 | -3.4% | 28.2µM* | u | -3.9% | u | -4.0%
CSc1ccc(/C=N/N2CCN(Cc3ccccc3)CC2)cc1 | -8.3% | 2.1% | 11.2µM* | -8.4% | -12.8% | 2.9%
O=C1OCCN1C(=O)[C@H]1[C@H](c2ccccc2)C(c2ccccc2)=NN1c1ccccc1 | -13.0%[75.6 µM] | -13.4%[81.1 µM] | x | 28.2µM* | -3.4%[56.1 µM] | -27.6%
O=C(CN1C(=O)c2cccc3cccc1c23)NCc1cccnc1 | 2.5% | -2.0% | -10.6% | 31.6µM* | 0.5% | 0.7%
O=c1c(-c2cccc([N+](=O)[O-])c2)[n+]([O-])c2ccccc2n1O | -2.2% | -13.0% | 22.4µM* | -12.1% | x | -9.6%
FC(F)(F)c1nc(=S)c2ccccc2[nH]1 | -2.8% | -1.3% | 10µM* | u | 6.9% | -4.2%
COc1ccc(CCNCC(=O)N2C(C)CCCC2C)cc1OC (stereo unspecified) | -5.0% | -14.6% | 31.6µM* | -9.3% | 0.0% | -1.5%
CCOC(=O)C(C(=O)OCC)N(Cc1cc(OC)ccc1OC)C(=O)C1CC(CO[Si](C)(C)C(C)(C)C)=CN1C(=O)OC(C)(C)C (stereo unspecified) | 1.5% | i | x | x | 12.1% | 20.5%
CC(=O)Nc1cc(NC(C)=O)cc(C(=O)N2CCCC3CCCCC32)c1 (stereo unspecified) | -21.9% | x | x | -26.5% | x | 16.8µM*
C=CCN(c1ccccc1)S(=O)(=O)c1cccc(C(=O)Nc2nc3ccccc3[nH]2)c1 | 6.3% | -1.5% | 28.2µM* | -25.5% | 2.7% | 2.4%
C=CCN1C[C@H](C(=O)N(CCCN(C)C)C(=O)NCC)C[C@@H]2c3cccc4[nH]cc(c34)C[C@H]21 | x | x | x | x | x | -3.9%
COc1ccccc1CNc1ncnc2ccc(-c3cccc(C#N)c3)cc12 | 0.3% | -13.5% | x | -9.3% | x | -3.8%
O=[N+]([O-])c1ccc2c(c1)N([O-])C1(CCCCC1)[N+]2=O | -13.7% | -1.5% | 11.2µM* | -19.4% | 6.0% | -5.4%
O=C1c2c(O)cc(O)cc2O[C@@]12c1c(cc(O)c3c1O[C@H](c1ccc(O)cc1)[C@@H](O)C3)O[C@@H]2c1ccc(O)cc1 | -5.7% | i | -5.8% | -5.1% | 1.3% | -2.0%
O=C(C[C@@H]1C/C=C\C[C@H](NC(=O)OCC2c3ccccc3-c3ccccc32)C(=O)OC[C@H]2CCCN2C1=O)NCCO | x | x | x | -3.5% | -4.9% | 10.6µM*
O=C(O)c1ccc(CSc2nnc(-c3cccc(S(=O)(=O)NC4CCCC4)c3)n2-c2ccc(F)cc2)cc1 | x | x | x | x | x | 61.4%
CCOc1ccc(C(=O)c2cc3ccc(O)cc3oc2=O)cc1 | -8.3% | -2.5% | u | -7.1% | 0.0% | 1.1%
Cc1cccc(NC(=O)CN2C(=O)N/C(=C/c3cc(C)n(-c4ccncc4)c3C)C2=O)c1 | -9.9% | i | -20.2% | -2.4% | 5.1% | 0.1%
COc1ccccc1C(=O)Nc1nnc(-c2ccco2)s1 | -0.1% | -12.8% | u | -3.2% | 50.1µM* | u
COc1cc2c3cc1OCc1c(O)c(OC)cc4c1C(Cc1ccc(cc1)Oc1cc(ccc1O)CC3N(C)CC2)N(C)CC4 (stereo unspecified) | 3.3% | -3.5% | x | x | 9.1% | -0.6%
O=C1CCc2cc([S+](=O)([O-])Nc3ccc(N[S+](=O)([O-])c4ccc5c(c4)CCC(=O)N5)cc3)ccc2N1 | x | x | x | x | -0.4% | x
CC(C)(c1cc(Br)c(O)c(Br)c1)c1cc(Br)c(O)c(Br)c1 | x | 22.4µM*! | x | u | 3.3% | -2.7%
CC(C)[C@H](NC(=O)[C@@H](Cc1c[nH]c2ccccc12)NC(=O)[C@H](Cc1ccc(O)cc1)NC(=O)[C@@H](N)CC(=O)O)C(=O)N[C@H](Cc1c[nH]c2ccccc12)C(=O)N[C@H](Cc1c[nH]c2ccccc12)C(=O)N[C@@H](CCCCN)C(N)=O | -11.6% | 20µM* | x | -2.1% | 10.2% | 14.7%
SMILES | BLM helicase inh | RECQ1 helicase | KDM4E inh | KAT2A inh | TDP1 inh | APE1 inh
O=C(O)c1ccc(CSc2n[nH]c(-c3ccco3)n2)cc1 | -3.7% | -7.5% | -10.0% | -2.9% | x | 39.8µM*
COC(=O)c1cccc(N2CCCC2=O)c1 | -1.5% | i | -5.6% | 41.7% | -1.9% | 8.4%
COc1ccc2nc(-n3c(O)c(C4=c5ccccc5=NC4=O)[nH]c3=S)sc2c1 | 20µM* | -5.8% | 13.7% | 35.4% | -8.3% | -4.0%
Cc1ccc2nc(-c3ccc(N)cc3)sc2c1S(=O)(=O)O | x | u | x | x | 31.6µM* | u
C[C@@H]1CC[C@H]2C(=O)O[C@H](CN=[N+]=[N-])CN2[C@@H]1c1ccc(Br)cc1 | -3.4%[12.4 µM] | i[11.5 µM] | x | x | 2.6%[21 µM] | 17.5%[12.4 µM]
Clc1cccc(Cl)c1CNc1ccc(N2CCCC2)cc1 | -3.1% | i | 12.6µM* | 2.6% | 8.6% | u
Cc1cc(C)c(C(=O)C(C)OC(=O)c2ccccn2)cc1C (stereo unspecified) | -7.7% | x | x | 3.6% | 6.6% | 43.1%
CCn1c(CCC(=O)O)nc2cc(S(=O)(=O)N(C)C)ccc21 | 3.6% | i | -0.6% | -3.7% | 0.0% | 0.0%
O=C(O)c1ccc(-c2ccc(/C=c3/sc4nc5ccccc5n4c3=O)o2)cc1Cl | u | x | x | -16.9% | x | 9.47µM*
CCOC(=O)c1ccc(OCCOc2cccc(C)c2)cc1 | -10.9% | x | x | -0.7% | 50.1µM* | 28.7%
C/C(=N\NC(=O)c1ccc(NS(=O)(=O)c2cccs2)cc1)c1ccc(O)cc1O | -3.9% | 6.9% | 12.6µM* | -4.0% | 2.6% | 11.0%
Cc1ccc2c(c1)c1c(c(=O)n(-c3ccccc3C)c(=O)n1Cc1cccc(F)c1)n2C | -3.7% | x | x | -28.3% | 5.6% | x
Cc1ccc(C(=O)NCCOc2cccc(C)c2)cc1 | -3.3% | i | 2.6% | 15.8% | 2.7% | 0.6%
CC1C(=O)NN=C1C(=O)N/N=C\c1ccc(O)cc1O (stereo unspecified) | -1.9% | u | 22.4µM* | -6.8% | 1.1% | -2.8%
COc1ccc(-c2cc(C(=O)O)nc3ccc4ccccc4c23)cc1OC | 3.3% | -7.1% | u | -6.3% | 0.0% | -2.3%
COc1cc(C2c3c(oc4ccccc4c3=O)C(=O)N2c2nnc(C(C)C)s2)cc(OC)c1OC (stereo unspecified) | -3.4% | x | x | -5.1% | 3.2% | x
Cc1ccc(/C=C/C2=Cc3c(sc(NC(=O)CSc4n[nH]c(N)n4)c3C#N)C(C)(C)C2)o1 | u | 20µM* | -9.4% | -21.8% | -2.1% | -7.3%
